Reference: the supplement of paper PMC7156485
Where a name gives a salt, the structure may show the parent alone. ± gives the standard deviation of the averaged measurements.

Columns and labels:
Conditions in all cases: concentration: 10 µM; 24 h
[1] = test system: HCC1569; assay: cell number relative to DMSO (% of DMSO); higher = more cells (less growth inhibition / toxicity)
In short: (§1)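 Six fields per well were imaged at ×10 after the cells were fixed in 3.7% formaldehyde and stained with a rabbit anti-H1.0 antibody, an AlexaFluor 647 secondary and DAPI. The HCC1569 and TDF cells had been plated at 800 per well in 384-well plates (RPMI, 10% FBS) and treated in triplicate with compounds at 10 µM for 24 h at 37 °C. The values are the median of replicates of H1.0 nuclear intensity or cell number, as percent of the plate control. Smoothing for positional effects was applied to HCC1569 data.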

[2] = test system: TDF; assay: as above
In short: as §1

[3] = test system: TDF; assay: H1.0 immunofluorescence intensity relative to DMSO (% of DMSO); higher = stronger H1.0 induction, active = 120 or more
In short: as §1

[4] = test system: HCC1569; assay: H1.0 immunofluorescence intensity relative to DMSO (% of DMSO); higher = stronger H1.0 induction, active = 140 or more
In short: as §1
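Throughout, for H1.0 immunofluorescence intensity relative to DMSO: TDF is a line of transformed human dermal fibroblasts of mesenchymal origin.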
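Throughout, for cell number relative to DMSO: TDF denotes transformed human dermal fibroblasts of mesenchymal origin.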

Row | Compound | cell number [1] | cell number [2] | H1.0 immunofluorescence intensity [3] | H1.0 immunofluorescence intensity [4]
1 | CN1Cc2c(ccc3c2OCO3)C2C(O)Cc3cc4c(cc3C21)OCO4 (single isomer, unassigned; (+)) [(+)-Chelidonine] | 58 | 7.56 | 193 (active) | 148 (active)
2 | CC1CCC2(O)C3(C)CC4(O)OC2(C1O)C1(O)C3(O)C(OC(=O)c2ccc[nH]2)C(O)(C(C)C)C41C (centres undefined) [Ryanodine] | 106 | 101 | 93 (inactive) | 88 (inactive)
3 | CC(NC(C)(C)C)C(=O)c1cccc(Cl)c1.Cl (centres undefined) [Bupropion hydrochloride] | 106 | 109 | 102 (inactive) | 99.7 (inactive)
4 | NC(=O)CI [Iodoacetamide] | 47.9 | 33.8 | 134 (active) | 170 (active)
5 | COc1ccc(C(=O)OC2CCC3(C)C4CCC5C6(O)CC(O)C7(O)C(CN8CC(C)CCC8C7(C)O)C6(O)CC53OC24O)cc1OC (centres undefined) [Veratridine] | 107 | 97.2 | 96.7 (inactive) | 81.9 (inactive)
6 | Cc1cccc(C)c1NC1=NCCCS1.Cl [Xylazine hydrochloride] | 100 | 118 | 99.9 (inactive) | 111 (inactive)
7 | O=C1CSC(c2ccccc2Cl)c2cc(Cl)ccc2N1 (centres undefined) | 103 | 105 | 95.3 (inactive) | 115 (inactive)
8 | CCNC1=Nc2ccc(Cl)cc2C(C)(c2ccccc2)O1.Cl (centres undefined) | 92.5 | 105 | 97.3 (inactive) | 141 (active)
9 | Cc1nccc2c1[nH]c1ccccc12 [Harmane] | 100 ± 0.98 | 106 ± 11 | 97 (inactive) | 96.7 (inactive)
10 | CN1CCc2cc3c(cc2C1C1OC(=O)c2c1ccc1c2OCO1)OCO3 (single isomer, unassigned; (+)) [(+)-Bicuculline] | 92.1 ± 16 | 89.1 ± 15 | 98.9 (inactive) | 92.6 (inactive)
11 | CCCn1c(=O)c2[nH]c(C3CCCC3)nc2n(CCCOC(=O)c2ccc(S(=O)(=O)F)cc2)c1=O | 99.7 | 110 | 90.1 (inactive) | 77.2 (inactive)
12 | O=[N+]([O-])c1cc(O)c(O)c([N+](=O)[O-])c1 [3,5-Dinitrocatechol] | 98.6 | 107 | 99.9 (inactive) | 97.9 (inactive)
13 | CC(C)(OO)c1ccccc1 [Cumene hydroperoxide] | 101 | 113 | 105 (inactive) | 99.6 (inactive)
14 | CC1OCC(C[N+](C)(C)C)O1.[I-] (single isomer, unassigned; (+)) [(+)-cis-Dioxolane iodide] | 102 | 103 | 96 (inactive) | 99.6 (inactive)
15 | CCCN1CC(CSC)CC2c3cccc4[nH]cc(c34)CC21.CS(=O)(=O)O (centres undefined) [Pergolide methanesulfonate] | 98.8 | 98.2 | 98.1 (inactive) | 94.4 (inactive)
16 | C=CC12CN(C)C3C4COC(CC41)C1(C(=O)Nc4ccccc41)C32.Cl (centres undefined) | 102 | 111 | 101 (inactive) | 94.5 (inactive)
17 | CC1=C(C)C(=O)C(CCC(C)(O)CCCC(C)CCCC(C)CCCC(C)C)=C(C)C1=O (racemic) | 99 | 104 | 98.7 (inactive) | 101 (inactive)
18 | CCC1CN2CCc3cc(OC)c(OC)cc3C2CC1CC1NCCc2cc(OC)c(OC)cc21.Cl.Cl (centres undefined) | 60 | 27 | 120 (inactive) | 100 (inactive)
19 | COC(C)C(O)(C(=O)OCC1=CCN2CCC(O)C12)C(C)C (centres undefined) [Heliotrine] | 99.8 | 105 | 91.4 (inactive) | 90.6 (inactive)
20 | CC(C)Oc1cccnc1N(C)C1CCN(Cc2ccc(I)cc2)CC1 [RBI-257 maleate] | 100 | 98.1 | 94.8 (inactive) | 102 (inactive)
21 | CN(C)C(=O)Oc1cccc([N+](C)(C)C)c1 [Neostigmine] | 104 | 112 | 96.8 (inactive) | 101 (inactive)
22 | CCCN(CCC)C(=O)Cc1c(-c2ccc(Cl)cc2)nc2ccc(Cl)cn12 | 87.6 | 93.7 | 100 (inactive) | 115 (inactive)
23 | CC1CCCC=CC2CC(O)CC2C(O)C=CC(=O)O1 (centres undefined) [Brefeldin A] | 68.2 | 52.6 | 132 (active) | 208 (active)
24 | CCCCCC=CCC=CCC=CCC=CCCCCCC(=O)NCCO [Anandamide (22:4,n-6)] | 102 | 104 | 102 (inactive) | 98.3 (inactive)
25 | CN1CC(C(=O)NC2(C)OC3(O)C4CCCN4C(=O)C(Cc4ccccc4)N3C2=O)C=C2c3cccc4[nH]cc(c34)CC21 (centres undefined) [Ergotamine] | 97.8 | 108 | 95.3 (inactive) | 106 (inactive)
26 | CC1=CC(=O)C2=C(C)CC(O)C3C(C)C(=O)OC3C12 (centres undefined) [Austricin] | 101 | 97.7 | 96.7 (inactive) | 98.1 (inactive)

Row | Compound | cell number [1] | cell number [2] | H1.0 immunofluorescence intensity [3] | H1.0 immunofluorescence intensity [4]
27 | CC1OC(C[N+](C)(C)C)CC1O.[Cl-] (single isomer, unassigned; (+)) [(+)-Muscarine chloride] | 106 | 116 | 93 (inactive) | 83.8 (inactive)
28 | CC12CCC3C(CCC4(O)CC(O)CCC34C=O)C1(O)CCC2C1=CC(=O)OC1 (centres undefined) [Strophantidin] | 67 | 56.2 | 123 (active) | 115 (inactive)
29 | CC(C)(O)C1C2OC(=O)C1C1(O)CC3OC34C(=O)OC2C14C (centres undefined) [Picrotonin] | 99.4 | 100 | 97.2 (inactive) | 82.5 (inactive)
30 | CC1C(=O)OC2CCN3CC=C(COC(=O)C(C)(O)C1(C)O)C23 (centres undefined) [Monocrotaline] | 102 | 109 | 85.6 (inactive) | 90.2 (inactive)
31 | CC1CCC2C(C)C3CCC4(O)C(CC5C4CC(=O)C4CC(=O)CCC45C)C3CN2C1 (centres undefined) [Sevedindione] | 99.8 | 110 | 91.7 (inactive) | 85 (inactive)
32 | CNc1ccc2oc(CC3OC4(CCC3C)OC(C(C)C(=O)c3ccc[nH]3)C(C)CC4C)nc2c1C(=O)O (centres undefined) | 70.4 | 49.7 | 151 (active) | 124 (inactive)
33 | COc1ccc2c(c1O)-c1c(OC)c(OC)cc3c1C(C2)N(C)CC3.Cl (single isomer, unassigned; (+)) [(+)-Isocorydine hydrochloride] | 103 | 107 | 94.5 (inactive) | 91.4 (inactive)
34 | C[N+](C)(C)CCOC(=O)CBr.[Br-] [Bromoacetylcholine bromide] | 98.5 | 122 | 87.8 (inactive) | 85.7 (inactive)
35 | CCn1cnc2c(Nc3cccc(Cl)c3)nc(NC3CCCCC3N)nc21 (centres undefined) | 54 | 13.5 | 141 (active) | 134 (inactive)
36 | c1ccc2c3c([nH]c2c1)CNCC3 [Noreleagnine] | 103 | 108 | 92.6 (inactive) | 88.4 (inactive)
37 | Cl.NCC(O)c1ccc(O)cc1 (racemic) | 99.3 | 106 | 93.6 (inactive) | 93.1 (inactive)
38 | Cl.NCC#Cc1ccccc1 [3-Phenylpropargylamine hydrochloride] | 104 | 110 | 80.3 (inactive) | 102 (inactive)
39 | CC(=O)OCC1=C(C(=O)[O-])N2C(=O)C(NC(=O)CCCC(N)C(=O)[O-])C2SC1.[Zn+2] (centres undefined) [Cephalosporin C zinc salt] | 101 | 101 | 97.3 (inactive) | 90.8 (inactive)
40 | CC1C2Cc3ccc(O)cc3C1(C)CCN2CC1CC1 (single isomer, unassigned; (+)) [(+)-Cyclazocine] | 102 | 92.2 | 96.9 (inactive) | 86.8 (inactive)
41 | CCCN1CCc2cccc3c2C1Cc1ccc(O)c(O)c1-3.Cl (stereo not drawn) [R(-)-Propylnorapomorphine hydrochloride] | 93.2 | 91.8 | 92.9 (inactive) | 105 (inactive)
42 | CCCN1CCOC2c3cc(O)ccc3OCC21.Cl (racemic) | 104 | 91 | 88.1 (inactive) | 96.5 (inactive)
43 | CC(C)(C)C1(O)CC2OC(=O)CC23C(=O)OC2OC(=O)C(O)C231 (centres undefined) [Bilobalide] | 99.9 | 109 | 96.7 (inactive) | 97.2 (inactive)
44 | CN1C2CCCC1CC(=O)C2.Cl | 98.6 | 89.2 | 108 (inactive) | 94.5 (inactive)
45 | CN1CC(C(=O)NC2(C)OC3(O)C4CCCN4C(=O)C(Cc4ccccc4)N3C2=O)CC2c3cccc4[nH]cc(c34)CC21.CS(=O)(=O)O (centres undefined) [Dihydroergotamine mesylate] | 98.8 | 102 | 92.6 (inactive) | 105 (inactive)
46 | CCNC(=O)C[C@@H]1N=C(c2ccc(Cl)cc2)c2cc(OC)ccc2-n2c(C)nnc21 | 86.4 | 71.9 | 141 (active) | 198 (active)
47 | CN1CC(CNC(=O)OCc2ccccc2)CC2c3cccc4c3c(cn4C)CC21 (centres undefined) [Metergoline] | 97.2 | 105 | 118 (inactive) | 120 (inactive)
48 | CN1C2CCC1CC(O)C2 (centres undefined) [Tropine] | 102 | 104 | 96.1 (inactive) | 90 (inactive)
49 | S=C(NC1CCCCC1)N1CCC(c2cnc[nH]2)CC1 [Thioperamide maleate] | 104 | 100 | 99.8 (inactive) | 94.7 (inactive)
50 | C[N+]1(C)C2CCC1CC(OC(=O)C(CO)c1ccccc1)C2.[Br-] (centres undefined) [Atropine methyl bromide] | 102 | 105 | 91.2 (inactive) | 93.9 (inactive)
51 | CCC(CO)NC(=O)C1C=C2c3cccc4c3c(cn4C)CC2N(C)C1.O=C(O)C=CC(=O)O (centres undefined) [Methysergide maleate] | 101 ± 2.7 | 97.1 ± 7 | 100 (inactive) | 97 (inactive)
